Source: PubChem BioAssay (Tox21)
Results filed as inconclusive are left out. Where a call stands in place of a potency, no number is given. Values without a mark were called inactive. Active and inactive are the calls of the source. Unless noted, calls come from the whole dose curve; as a rule, active = well fitted curve in the direction sought with a large enough effect in the repeat runs; inconclusive = weak or mixed curves; inactive = no such curve, though single readings can be large; an effect the other way counts as inactive or inconclusive.

Experiments:
[1] = qHTS assay to identify small molecule antagonists of the vitamin D receptor (VDR) signaling pathway - cell viability counter screen (AID 743225); conditions: VDR-bla HEK293T viability, CellTiter-Glo luminescence, 16 h; series mostly up to 61 µM; note: nearly all actives have a fitted effect of over 50% in size
Method in brief: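 HEK293T VDR-bla; cpd + 1a,25-(OH)2D3 3 nM final, 16 h 37C/5% CO2; B/G FRET substrate 2 h RT; then CellTiter-Glo 30 min RT, luminescence.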

[2] = qHTS assay to identify small molecule agonists of the NFkB signaling pathway (AID 1159509; active = well fitted curve in the direction sought with a large enough effect in the signal ratio in the repeat runs, not every such curve was filed as active; the % refers to the signal ratio); conditions: NFkB-bla ME-180 cells, beta-lactamase FRET ratio, 5 h; series mostly up to 61 µM
Method in brief: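 Pathway activation was measured in ME-180 cells stably expressing beta-lactamase under NF-kB response element control. Substrate cleavage was read as the 460/530 nm emission shift after 5 hr compound incubation.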

[3] = qHTS assay to identify small molecule agonists of the NFkB signaling pathway - cell viability counter screen (AID 1159515; calls by dose curve; note: nearly all actives have a fitted effect of over 55% in size); conditions: NFkB-bla ME-180 viability, CellTiter-Glo luminescence, 5 h; series mostly up to 61 µM
Method in brief: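 Read by CellTiter-Glo luminescence (30 min, room temperature) in the wells also used for the beta-lactamase FRET read. ME-180 NFkB-bla cells at 2,000 per well were plated overnight, then exposed to compound for 5 hr at 37 C.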

[4] = qHTS assay to identify small molecule agonists of the endoplasmic reticulum stress response signaling pathway (AID 1159516; active = well fitted activation curve with a large enough effect in the signal ratio in the repeat runs, not every such curve was filed as active; the % refers to the signal ratio); conditions: ESRE-bla HeLa, ER stress beta-lactamase reporter, 5 h; series mostly up to 61 µM
Method in brief: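 Ratiometric FRET readout (405 nm excitation; 460 and 530 nm emission) of a beta-lactamase gene driven by the ER stress response element, after 2 hr substrate loading. HeLa ESRE-bla cells were seeded overnight and treated with compounds for only 5 hr at 37 C.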

[5] = qHTS assay to identify small molecule agonists of the endoplasmic reticulum stress response signaling pathway - cell viability counter screen (AID 1159517; calls by dose curve; note: nearly all actives have a fitted effect of over 50% in size); conditions: ESRE-bla HeLa viability, CellTiter-Glo luminescence, 5 h; series mostly up to 61 µM
Method in brief: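 ESRE-bla HeLa cells (1,500/well) were plated overnight at 37 C and exposed to compounds for 5 hr. After the 2 hr beta-lactamase substrate read, CellTiter-Glo went into the same wells, and luminescence was read after 30 min at room temperature.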

[6] = qHTS assay to identify small molecule antagonists of the retinoid-related orphan receptor gamma (ROR-gamma) signaling pathway - cell viability counter screen (AID 1159520); conditions: Tet-on RORgamma CHO cells viability, ATP luminescence, 16 h; series mostly up to 92.4 µM; note: nearly all actives have a fitted effect of over 50% in size
Method in brief: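 Cytotoxicity was read from cellular ATP (CellTiter-Glo luminescence) after 16 hr at 37 C with 1 uM doxycycline induction. The inducer was added 2 hr after compound transfer to Tet-on ROR gamma CHO cells.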

[7] = molecular target: Nuclear receptor ROR-gamma (Homo sapiens) (UniProt P51449); assay: qHTS assay to identify small molecule antagonists of the retinoid-related orphan receptor gamma (ROR-gamma) signaling pathway (AID 1159521; note: nearly all actives have a fitted effect of over 50% in size; note: potency is the fitted concentration of half-maximal effect); conditions: Tet-on RORgamma CHO cells, RORE-luciferase, 16 h; series mostly up to 92.4 µM
Method in brief: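 Cells were plated, rested 4 h at 37 C, exposed to compounds for 2 h, then given 1 uM final doxycycline hyclate to induce RORγ expression. After 16 h, ONE-Glo luminescence from the ROR response element reporter was measured.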

[8] = qHTS assay to identify small molecule agonists of the AP-1 signaling pathway - cell viability counter screen (AID 1159525; calls by dose curve; note: nearly all actives have a fitted effect of over 55% in size); conditions: ME-180 AP-1-bla cells viability, ATP luminescence, 5 h; series mostly up to 76.8 µM
Method in brief: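 Intracellular ATP by Cell Titer Glo luminescence (30 min, RT) in the same ME-180 AP-1-bla wells after the 5 h compound exposure at 37 °C. Normalised to tetra n-octyl ammonium bromide and DMSO controls.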

[9] = qHTS assay to identify small molecule agonists of the AP-1 signaling pathway (AID 1159526; calls by dose curve); conditions: ME-180 (cervical carcinoma) AP-1-bla reporter, beta-lactamase FRET ratio, 5 h; series mostly up to 76.8 µM
[10] = qHTS assay to identify small molecule antagonists of the retinoid acid receptor (RAR) signaling pathway - cell viability counter screen (AID 1159551); conditions: C3RL4 cells viability, ATP luminescence (CellTiter-Glo), 6 h; series mostly up to 92.4 µM; note: nearly all actives have a fitted effect of over 35% in size
Method in brief: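 Cytotoxicity counter screen: ATP content quantified by CellTiter-Glo luminescence in C3RL4 cells treated 6 hr at 37 C with compound and retinol (1 uM final). Cells plated at 1,000/well and cultured overnight before dosing.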

[11] = qHTS assay to identify small molecule antagonists of the retinoic acid receptor (RAR) signaling pathway (AID 1159552; note: nearly all actives have a fitted effect of over 50% in size); conditions: C3RL4 RARE luciferase reporter, retinol-stimulated, 6 h; series mostly up to 92.4 µM
Method in brief: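 Retinol at 1 uM final stimulated RARE-luciferase expression in C3RL4 cells exposed to test compounds for 6 hr at 37 C. Reduced luminescence, read 30 min after detection reagent, indicated pathway antagonism.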

[12] = qHTS assay to identify small molecule agonists of the retinoic acid receptor (RAR) signaling pathway (AID 1159553); conditions: C3RL4 RARE luciferase reporter, agonist, 6 h; series mostly up to 73.3 µM
Method in brief: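 Luminescence was measured 30 min after luciferase reagent addition at room temperature. Before that, C3RL4 reporter cells (1,000 per well, plated overnight) were treated with compound for 6 hr at 37 C and 5% CO2.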

[13] = qHTS assay to identify small molecule agonists of the vitamin D receptor (VDR) signaling pathway - cell viability counter screen (AID 743224); conditions: VDR-bla HEK293T viability, CellTiter-Glo luminescence, 16 h; series mostly up to 62.6 µM; note: nearly all actives have a fitted effect of over 50% in size
Method in brief: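 Counter screen run in the same wells as the VDR-bla reporter assay: CellTiter-Glo luminescence, 30 min at room temperature, after 16 h compound treatment at 37C of cells pre-plated for 4 h.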

[14] = qHTS assay to identify small molecule agonists of the RXR signaling pathway - cell viability counter screen (AID 1159529); conditions: RXR-alpha-bla HEK293T viability, CellTiter-Glo, 16 h; series mostly up to 76.8 µM
Method in brief: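 Steps: seed RXR-alpha-UAS-bla HEK 293T cells in assay medium containing 2% charcoal-stripped FBS; incubate 5 hr; add compounds in DMSO; incubate 16 hr at 37 C; after the bla read, add CellTiter-Glo and read luminescence at 30 min.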

SMILES	outcome [1]	outcome [2]	outcome [3]	outcome [4]	Potency [5]	Potency [6]	Potency [7]	Potency [8]	outcome [9]	Potency [10]	Potency [11]	Potency [12]	Potency [13]	Potency [14]
CC(=O)CCc1ccc2c(c1)OCO2	inactive	inactive	inactive	inactive	inactive	inactive	inactive	inactive	inactive	inactive	inactive	inactive		
O=[N+]([O-])c1cccc2c([N+](=O)[O-])cccc12	inactive	inactive	inactive	inactive	inactive	inactive	inactive	inactive	inactive	inactive		inactive	inactive	
ClCCOCOCCCl		inactive	inactive	inactive	inactive	inactive	inactive	inactive	inactive	inactive	inactive	inactive	inactive	
CC1(C)C(=O)NC(=O)NC1=O	inactive	inactive	inactive	inactive	inactive	inactive	inactive	inactive	inactive	inactive			inactive	inactive
CC(=O)CC(c1ccc(Cl)cc1)c1c(O)c2ccccc2oc1=O (configuration not stated)	inactive	inactive	inactive	inactive	inactive	inactive	inactive	inactive	inactive	inactive	inactive	inactive	inactive	
OCCBr	inactive	inactive	inactive	inactive	inactive	inactive	inactive	inactive	inactive	inactive			inactive	inactive
CCCCOC(=O)c1ccccc1N	inactive	inactive	inactive	inactive	inactive	inactive	inactive	inactive	inactive	inactive	inactive		inactive	
COc1cc(OC)nc(NC(=O)NS(=O)(=O)c2ncccc2C(=O)N(C)C)n1	inactive	inactive	inactive	inactive	inactive	inactive	inactive	inactive	inactive	inactive				inactive
CC(C)(C)C(=O)C(Oc1ccc(Cl)cc1)n1cncn1 (configuration not stated)		inactive	inactive	inactive	inactive	inactive	inactive	inactive	inactive	inactive	inactive	inactive	inactive	
CCOC(=O)C1(c2ccccc2)CCN(CCc2ccc(N)cc2)CC1	inactive	inactive	inactive	inactive	inactive	inactive	inactive	inactive	inactive	inactive	inactive	inactive	inactive	
CCOC(=O)NC(=S)Nc1ccccc1NC(=S)NC(=O)OCC		inactive	inactive	inactive	inactive	inactive	inactive	inactive	inactive	inactive	inactive			
CCNc1nc(NC(C)C)nc(OC)n1	inactive	inactive	inactive	inactive	inactive	inactive	inactive	inactive	inactive	inactive			inactive	inactive
O=P(O)(Oc1ccccc1)Oc1ccccc1		inactive	inactive	inactive	inactive	inactive	inactive	inactive	inactive	inactive			inactive	inactive
COc1cc(OC)nc(Oc2cccc(Oc3nc(OC)cc(OC)n3)c2C(=O)O)n1		inactive	inactive	inactive	inactive	inactive	inactive	inactive	inactive	inactive				
C=C(C)CN(CC)c1c([N+](=O)[O-])cc(C(F)(F)F)cc1[N+](=O)[O-]	inactive	inactive	inactive	inactive	inactive	inactive	inactive	inactive	inactive	inactive	inactive		inactive	
C[C@]1(O)CC[C@H]2[C@@H]3CCC4=CC(=O)CC[C@]4(C)[C@@]3(F)[C@@H](O)C[C@@]21C	inactive	inactive	inactive	inactive	inactive	inactive	inactive	inactive	inactive	inactive			inactive	inactive
NC(=O)O		inactive	inactive	inactive	inactive	inactive	inactive	inactive	inactive	inactive			inactive	
O=S(=O)(O)C(F)(F)C(F)(F)C(F)(F)C(F)(F)C(F)(F)C(F)(F)F	inactive	inactive	inactive	inactive	inactive	inactive	inactive	inactive	inactive	inactive			inactive	inactive
C[C@@H]1CN(C2CCC(C#N)(c3ccc(F)cc3)CC2)CC[C@]1(C(=O)O)c1ccccc1 (some centres not stated)	inactive	inactive	inactive	inactive	inactive	inactive	inactive	inactive	inactive	inactive			inactive	inactive
Cc1coc2c1CCC(C)C2 (configuration not stated)	inactive	inactive	inactive	inactive	inactive	inactive	inactive	inactive	inactive	inactive				inactive
CC(Oc1ccc(Oc2ncc(C(F)(F)F)cc2Cl)cc1)C(=O)O (configuration not stated)		inactive	inactive	inactive	inactive	inactive	27.3 µM (active)	inactive	inactive	inactive	inactive			
